Experimental data from PubChem BioAssay (NCATS).
Results filed as inconclusive are left out. The source made the active and inactive calls. Calls follow the shape of the dose curve; as a rule, active = well fitted curve in the direction sought with a large enough effect; inconclusive = small, poorly fitted or top-dose-only effect, or another doubt; inactive = no such curve, though single readings can be large; an effect the other way counts as inactive or inconclusive.

Columns and labels:
[1] = target: Alpha-galactosidase (Coffea arabica) (UniProt Q42656); test: Counterscreen for Glucocerebrosidase Inhibitors: qHTS Assay for Coffee Bean alpha-Galactosidase at pH 4.5 (AID 957); also: series mostly up to about 77 µM
Sequence of Alpha-galactosidase (Coffea arabica) (Q42656 whole entry, looked up): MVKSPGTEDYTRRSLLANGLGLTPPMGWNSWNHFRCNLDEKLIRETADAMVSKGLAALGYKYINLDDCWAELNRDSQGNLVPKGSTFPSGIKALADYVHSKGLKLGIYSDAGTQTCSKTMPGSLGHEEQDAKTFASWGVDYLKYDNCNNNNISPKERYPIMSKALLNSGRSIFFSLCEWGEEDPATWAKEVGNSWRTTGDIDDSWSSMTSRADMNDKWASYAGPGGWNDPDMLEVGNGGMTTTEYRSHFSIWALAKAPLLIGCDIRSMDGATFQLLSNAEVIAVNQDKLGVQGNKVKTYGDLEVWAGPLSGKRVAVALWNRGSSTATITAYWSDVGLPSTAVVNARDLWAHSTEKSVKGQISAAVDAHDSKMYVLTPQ
Procedure, shortened: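 Enzyme is added first (2 nM final), then compounds titrated from 0.7 nM to 77 uM, then 80 uM 4-methylumbelliferyl alpha-D-galactopyranoside; after 20 min at room temperature a pH 10 NaOH/glycine stop precedes fluorescence reading at 365/440 nm.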

[2] = MultiTox-Fluor Cytotoxicity Assay - LYMP1-001 - Dead Cells (AID 946)
Procedure, shortened: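 In this qHTS, 15 uM tetraoctylammonium bromide defined 100% and DMSO defined basal activity. Lymphoblastoid cells (LYMP1-001, 2500 per well) received compound for 16 hr at 37 C before a fluorogenic dead-cell substrate readout at 485/520 nm.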

[3] = MultiTox-Fluor Cytotoxicity Assay - LYMP1-002 - Live Cells (AID 955);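 also: cells exposed to compound for 16 hours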
Procedure, shortened: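 Cells were seeded at 2500 per well and incubated 5 hr. Compounds were then added for 16 hr at 37 C, followed by MultiTox-Fluor reagent for 60 min at room temperature and fluorescence reading of viable-cell protease signal.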

[4] = MultiTox-Fluor Cytotoxicity Assay - LYMP1-003 - Dead Cells (AID 961);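 also: cells exposed to compound for 16 h at 37 °C; nearly all actives have a fitted effect of over 70% in size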
Procedure, shortened: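 Acute toxicity is scored as increased dead-cell protease activity in human lymphoblastoid LYMP1-003 cells after 16 h compound exposure in complete culture medium. Activity is normalized to DMSO basal and 15 uM tetraoctylammonium bromide as full response.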

[5] = MultiTox-Fluor Cytotoxicity Assay - LYMP1-003 - Live Cells (AID 962);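 also: cells exposed to compound for 16 hours at 37 °C; cytotoxic hits lower the live-cell protease signal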
Procedure, shortened: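 Acute cytotoxicity is scored as a drop in live-cell protease activity in human lymphoblastoid LYMP1-003 cells after 16 hr compound exposure at 37 C. AC50 values come from Hill-equation modelling of concentration-response data.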

[6] = Cell Viability - LYMP1-003 - Assay at 24 hr (AID 963)
Procedure, shortened: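 Cytotoxicity is scored as a concentration-dependent fall in ATP-linked luciferase signal in human lymphoblastoid LYMP1-003 cells treated 24 hr at 37 C in complete culture medium.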

[7] = Cell Viability - LYMP1-003 - Assay at 40 hr (AID 964); also: series mostly up to about 92 µM; nearly all actives have a fitted effect of over 60% in size
Procedure, shortened: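 Luminescent ATP signal (CellTiter-Glo) served as the viability read-out after 40 hr compound treatment of human lymphoblastoid LYMP1-003 cells at 37 C. Decreases in ATP were fitted with the Hill equation to give AC50.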

[8] = MultiTox-Fluor Cytotoxicity Assay - LYMP1-002 - Dead Cells (AID 960);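 also: cells exposed to compound for 16 h at 37 °C; nearly all actives have a fitted effect of over 60% in size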
Procedure, shortened: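 Cells were plated, rested 5 hr, then treated with compound dilution series for 16 hr at 37 C. After adding substrate reagent and 60 min at room temperature, dead-cell protease fluorescence gave concentration-response curves fitted by the Hill equation.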

Measured: Potency

CCn1cc(C(=O)O)c(=O)c2cc3c(cc21)OCO3
inactive: [1]

COc1ccc(C(c2ccc(OC)cc2)C(Cl)(Cl)Cl)cc1
not listed: [1] | [8]
inactive: all other assays above

O=C(O)C(Cl)Cl
not listed: [1]
inactive: all other assays above

CCOP(=O)(NC(C)C)Oc1ccc(SC)c(C)c1 (configuration not stated)
not listed: [1]
inactive: all other assays above

C[N+](C)(C)CC(=O)O
inactive: [1]

O=[N+]([O-])c1c(Cl)c(Cl)cc(Cl)c1Cl
not listed: [1]
inactive: all other assays above

CS(=O)(=O)Nc1ccc([N+](=O)[O-])cc1Oc1ccccc1
inactive: [1]

O=[N+]([O-])c1c2ccccc2cc2ccccc12
not listed: [1]
inactive: all other assays above

CC(C)(O)C(=O)Nc1ccc([N+](=O)[O-])c(C(F)(F)F)c1
not listed: [1] | [8]
inactive: all other assays above

CCN(CC)CCNC(=O)c1ccc(NC(C)=O)cc1
inactive: [1]

CCOCCOC(C)=O
not listed: [1] | [8]
inactive: all other assays above

CC(C)(Sc1ccc(CCN(CCCCC2CCCCC2)C(=O)NC2CCCCC2)cc1)C(=O)O
inactive: [1]

c1cc2ccc3cccc4ccc(c1)c2c34
not listed: [1]
inactive: all other assays above

O=[N+]([O-])c1cc([N+](=O)[O-])c2ccccc2c1
not listed: [1]
inactive: all other assays above

O=S(=O)(c1ccc(Cl)cc1)c1ccc(Cl)cc1
not listed: [1]
inactive: all other assays above

Nc1ccc(Sc2ccc(N)cc2)cc1
not listed: [1]
inactive: all other assays above

C[C@]12C[C@H](O)[C@H]3[C@@H](CCC4=CC(=O)CC[C@@]43C)[C@@H]1CC[C@@H]2C(=O)CO
inactive: [1]

CCCCOC(=O)c1ccccc1C(=O)OCc1ccccc1
not listed: [1] | [8]
inactive: all other assays above

CN(C)NC(=O)CCC(=O)O
not listed: [1]
inactive: all other assays above

CN(C)[C@@H]1C(=O)C(C(N)=O)=C(O)[C@@]2(O)C(=O)C3=C(O)c4c(O)cccc4[C@@](C)(O)[C@H]3[C@H](O)[C@@H]12
not listed: [1]
inactive: all other assays above

Nc1ccc(Cl)cc1
not listed: [1]
inactive: all other assays above
